An excerpt weighted towards active compounds, which were near 1.3% of everything screened.
Fam108B counter: Fam108B inhibition, counter-screen for RBBP9 inhibitors; recombinant Fam108B, FP-Rh probe fluorescence polarization; inhibition, % at 9.51 µM; actives 0.33% (n = 300,000); AID 1947;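 active = inhibition above the screen mean inhibition plus 3 SD, computed separately per campaign, cut at about 18% in these data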;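 also: inhibitors lower polarization as less probe binds the enzyme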
PREPL inhibitor: inhibitors of human prolyl oligopeptidase-like enzyme PREPL; Q4J6C6; recombinant PREPL, fluorescence polarization activity-based probe; inhibition, % at 5.96 µM; actives 0.68% (n = 320,000); AID 2751; in the data active = inhibition above about 43%
LYPLA2 counter: blocks human lysophospholipase 2, a PME1 counter-screen. O95372. recombinant LYPLA2, FP-Rh probe fluorescence polarization. inhibition, % at 5.9 µM. actives 0.38% (n = 320,000). AID 2177;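 active = inhibition above the screen-wide mean plus 3 SD, limit set per campaign, cut at about 26% in these data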
PME-1 primary: PME-1 (human) inhibition | recombinant PME-1, FP-Rh probe fluorescence polarization | inhibition, % at 5.9 µM | actives 0.53% (n = 320,000) | AID 2130;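 active = inhibition above the campaign mean of all compounds plus 3 SD, cut at about 26% in these data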;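 also: competitive labeling of PME-1 active site by serine hydrolase directed probe; inhibitors block probe labeling so polarization falls and inhibition rises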
Target sequence (Q9Y570 whole entry, looked up): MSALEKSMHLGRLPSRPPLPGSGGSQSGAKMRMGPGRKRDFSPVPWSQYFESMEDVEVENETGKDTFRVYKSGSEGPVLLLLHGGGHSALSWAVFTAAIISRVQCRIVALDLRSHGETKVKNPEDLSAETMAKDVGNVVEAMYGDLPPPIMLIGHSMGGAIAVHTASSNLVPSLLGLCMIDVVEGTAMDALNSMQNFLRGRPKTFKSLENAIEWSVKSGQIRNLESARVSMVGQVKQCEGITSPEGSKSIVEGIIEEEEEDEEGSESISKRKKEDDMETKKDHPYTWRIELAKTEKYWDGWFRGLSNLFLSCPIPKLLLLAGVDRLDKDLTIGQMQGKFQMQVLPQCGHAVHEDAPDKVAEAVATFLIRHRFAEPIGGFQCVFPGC
LYPLA1 counter: LYPLA1 (human) inhibition in PME1 counter-screen; inhibition, % at 5.9 µM; actives 0.16% (n = 320,000); recombinant LYPLA1, FP-Rh probe fluorescence polarization; O75608;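 active = inhibition above the mean of all tested compounds plus 3 SD, set per campaign, cut at about 14% in these data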;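 also: inhibitors block serine hydrolase probe labeling of LYPLA1 so polarization falls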
Target sequence (O75608 whole entry, looked up): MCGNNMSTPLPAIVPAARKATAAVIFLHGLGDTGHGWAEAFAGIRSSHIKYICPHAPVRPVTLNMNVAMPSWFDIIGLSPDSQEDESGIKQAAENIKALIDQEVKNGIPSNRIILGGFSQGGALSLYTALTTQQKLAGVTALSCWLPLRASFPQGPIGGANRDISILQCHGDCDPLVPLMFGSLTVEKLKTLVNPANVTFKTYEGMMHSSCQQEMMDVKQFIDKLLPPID
Fam108b inh conf: Fam108b (mouse) hydrolase inhibition, confirmation assay | shares compounds with Fam108B counter | recombinant Fam108b, FP-Rh probe fluorescence polarization | inhibition, % at 9.51 µM | actives 44% (n = 930) | AID 1978;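 active = inhibition above a limit from the primary screen, the mean over all compounds plus 3 SD, cut at about 19% in these data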;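 also: inhibitors free the probe so polarization falls as inhibition rises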
Fam108b inh: mouse ABHD17B inhibition; shares compounds with Fam108B counter; recombinant Fam108b, gel-based ABPP, fluorophosphonate probe; inhibition, % at 20 µM; actives 44% (n = 260); in the data active = inhibition above about 40%
Hits are given with their value; – = inactive; · = no result shown.

SMILES | Fam108B counter | PREPL inhibitor | LYPLA2 counter | PME-1 primary | LYPLA1 counter | Fam108b inh conf | others
COc1ccc2c(c1OC)C[N+]1([O-])CCc3cc4c(cc3C1C2)OCO4 (stereo not drawn) | – | – | – | – | – | ·
COc1ccc(NC(=O)c2ccc(NC(=O)CSc3nc(N)cc(=O)[nH]3)cc2)cc1 | · | – | – | – | – | ·
Cc1nn(-c2ccc(N3CCCCC3)nn2)c(C)c1CCC(=O)Nc1ccc(F)c(F)c1 | – | – | – | – | – | ·
O=C1CC(c2ccccc2)=NN1c1nc(-c2ccccc2)cs1 | 19 | – | – | – | – | –
Cc1oc2c(CN3CCCC3)c(O)ccc2c(=O)c1-c1ccc(Br)cc1 | – | – | – | – | – | ·
COc1ccc(CCNC(=O)CCOc2ccc(C)cc2)cc1OC | – | – | – | – | – | ·
COc1ccc(-c2csc3nc(-c4ccccc4OC)oc(=O)c23)cc1 | 28 | – | – | – | – | 52 | Fam108b inh=85
Cc1cccc(NC(=O)CCc2nnc3ccc(N4CCC(C)CC4)nn23)n1 | – | – | – | – | – | ·
O=C(Nc1cc(Sc2nc3ccccc3s2)cc([N+](=O)[O-])c1)c1cccc(F)c1F | 19 | – | – | – | – | 25
Cc1ccc(S(=O)(=O)N(C)CC(=O)O/N=C(\N)c2ccccn2)cc1 | – | – | – | – | – | ·
O=C(O)COc1ccccc1/C=N/Nc1ccc(S(=O)(=O)Nc2ccc(Cl)cc2)cc1[N+](=O)[O-] | 18 | – | – | 50 | – | 24
O=C(O)c1cccc(-n2cccc2/C=C/[N+](=O)[O-])c1 | 25 | – | – | – | – | –
O=C(NC1CCCc2ccccc21)C1CCN(c2c3c(nc4ncnn24)CCC3)CC1 (stereo not drawn) | – | – | – | – | – | ·
O=C(O)c1ccccc1N=Nc1c(O)[nH]c2ccc([N+](=O)[O-])cc12 | 21 | – | – | – | – | –
O=C(O)c1ccc(-n2cccc2/C=C2/NC(=O)N(c3ccccc3)C2=O)cc1 | 20 | – | – | – | – | –
CCCCNC(=O)CSc1nnc(-c2c[nH]c3ccccc23)n1CC1CCCO1 (stereo not drawn) | – | – | – | – | – | ·
N=C1/C(=C/c2ccc(-c3cccc(C(=O)O)c3)o2)C(=O)N=C2SC=C(c3ccccc3)N12 | 37 | – | – | – | – | 18
COc1ccccc1/C=C1\S/C(=N/NC(=O)c2cccc(Br)c2)NC1=O | 21 | – | – | – | – | –
CCN(CC)c1ccc(/C=N/NC(=O)c2ccc3nc[nH]c3c2)c(O)c1 | 22 | – | – | – | – | –
COc1cc2c(cc1NC(=S)Nc1cccc(C(F)(F)F)c1)oc1ccccc12 | 24 | – | – | – | – | 45 | Fam108b inh=85
Cc1ccc(NC(=O)CN2C(=O)CSc3ccc(S(=O)(=O)N4CCCCC4)cc32)cc1 | – | – | – | – | – | ·
N#C/C(=N\Nc1ccc(S(=O)(=O)N2CCc3ccccc32)cc1)C(N)=S | 22 | – | – | – | – | 27
Cc1cc(C)n2nc(CC#N)c(C#N)c2n1 | – | – | – | – | – | ·
Cc1ccccc1Nc1cc2ccccc2c(=O)[nH]1 | 21 | – | – | – | – | 19
Cc1ccc(S(=O)(=O)/N=C2/NC(=O)/C(=C/c3cc([N+](=O)[O-])ccc3O)S2)cc1 | 18 | – | – | – | – | 21
SMILES | Fam108B counter | PREPL inhibitor | LYPLA2 counter | PME-1 primary | LYPLA1 counter | Fam108b inh conf | others
CC(C)(C)C(=O)Nc1cc2c3c(c1)CCC(=O)N3CCC2 | – | – | – | – | – | ·
c1coc(C2Nc3cccc4cccc(c34)N2)c1 | 22 | 43 | – | – | – | 18
Oc1ccc(/C=N/Nc2ccnc3cc(Cl)ccc23)c(O)c1O | 30 | – | – | 32 | – | 93
O=C1c2c(O)cccc2Cc2cccc(O)c21 | 22 | – | – | 37 | – | 43
O=C(Nc1ccc(Oc2ccc(NC(=O)Nc3ccccc3Cl)cc2)cc1)Nc1ccccc1Cl | 58 | – | – | – | – | 59 | Fam108b inh=–
COc1cc(C)c(NC(=O)C(=S)NCCc2ccccc2)cc1C | – | – | – | – | – | ·
CCCCn1c(=O)nc2n(-c3ccc(OC)cc3)c3ccccc3cc-2c1=O | 42 | – | – | – | – | –
O=c1cc(-c2ccc(O)c(-c3c(O)cc(O)c4c(=O)cc(-c5ccc(O)cc5)oc34)c2)oc2cc(O)cc(O)c12 | 44 | – | – | – | – | 41 | Fam108b inh=75
Nc1nc2ccccc2n1/N=C/c1ccc(Br)cc1 | 29 | – | – | – | – | 35
CCOC(=O)c1ccc2c(c1)C1C=CCC1C(C(=O)O)N2 (stereo not drawn) | 56 | – | – | – | – | 33 | Fam108b inh=–
COCCCNC(=O)COc1ccc(S(=O)(=O)NCc2ccccc2)cc1Cl | – | – | – | – | – | ·
NNC(=O)c1cccc(O)c1 | – | – | – | – | – | ·
CCN(CC)S(=O)(=O)c1cc(NC(=O)COC(=O)c2sc3ccccc3c2Cl)ccc1C | 43 | – | – | – | – | 59 | Fam108b inh=90
COC(=O)c1nn(-c2ccc(Cl)cc2)c(=O)cc1Sc1ccccn1 | – | – | – | – | – | ·
Cc1ccc(C)c(NC(=O)CCN2C(=O)[C@@H]3Cc4ccccc4CN3C2=O)c1 | – | – | – | – | – | ·
C=C(C)Cn1c(-c2ccncc2)n[nH]c1=S | – | – | – | – | – | ·
COc1ccc(C(=O)NC(=S)N2CCN(c3ccc([N+](=O)[O-])cc3)CC2)cc1 | – | – | – | – | – | ·
Cc1onc(-c2ccc(Cl)cc2Cl)c1-c1csc(N/N=C/c2ccccc2Cl)n1 | – | – | – | – | – | ·
CC(C(=O)O)N1C(=O)/C(=C/C=C/c2ccco2)SC1=S (stereo not drawn) | 30 | – | – | – | – | –
O=C(COC(=O)c1nc(Cl)ccc1Cl)c1ccccc1Cl | – | – | – | – | – | ·
Cc1ccc(-n2c(C)cc(/C=C3/C(=N)N4C(c5ccccc5)=CSC4=NC3=O)c2C)cc1 | – | – | – | – | – | ·
O=C(Nc1cccc(Cl)c1)Nc1sccc1-c1nc2ccccc2s1 | 27 | – | – | – | – | 20
N=C1/C(=C\c2ccc(-c3cc(Cl)cc(Cl)c3)o2)C(=O)N=C2SC=C(c3ccccc3)N12 | – | – | – | – | – | ·
CCCn1c2ccccc2c2cnn(CC(=O)N3CCN(C4CCCCC4)CC3)c(=O)c21 | – | – | – | – | – | ·
O=C(N/N=C/c1c(O)ccc2ccccc12)c1cccc(C(F)(F)F)c1 | 19 | – | – | – | – | –
CCn1c(CSc2nnc(-c3ccoc3C)n2C)nc2cc(S(=O)(=O)N(C)C)ccc21 | – | – | – | – | – | ·
CCOc1ccc2nc(N3CCCCCC3)sc2c1 | – | – | – | – | – | ·
CC1CCN(S(=O)(=O)c2ccc(C(=O)Nc3ccccc3-c3nc4ccccc4[nH]3)cc2)CC1 | 29 | – | – | – | – | 71 | Fam108b inh=100

High-throughput results deposited in PubChem BioAssay by The Scripps Research Institute Molecular Screening Center.
